# The full data set covers some 8,800 targets. This sample favours those with a hit. About 0.5% of all pairs of compound and target were hits. Unmarked numbers belong to inactive results.
# Compound: CNC(=O)C1=CC=CC=C1NC2=NC(=NC=C2Cl)NC3=C(C=C(C=C3)N4CCOCC4)OC
# Test: log2 fold change, soluble protein after heating vs DMSO (PISA); higher = thermal stabilisation; K562 lysate, 10 uM; active = over 0.2 and 3.5 SD of the protein, either way, in both replicates (recomputed)
# In short: (§1)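 Log-two fold change in thermal stability relative to solvent controls is reported from duplicates. For each sample, crude K562 extract from dounce-homogenised pellets in PBS pH 7.4 with 1 mM MgCl2, at 1 mg/mL protein, was treated with 10 μM compound for 30 min. Aliquots heated for 3 min across 48°C-58°C were pooled, brought to 0.5% NP-40 at 4°C and cleared at 21,000xg for 90 min. The supernatant was quantified by TMTpro 16plex LC-MS/MS with channel sums equalised.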
# Chain of UniProt Q6P3W2 (Q6P3W2 whole entry, looked up): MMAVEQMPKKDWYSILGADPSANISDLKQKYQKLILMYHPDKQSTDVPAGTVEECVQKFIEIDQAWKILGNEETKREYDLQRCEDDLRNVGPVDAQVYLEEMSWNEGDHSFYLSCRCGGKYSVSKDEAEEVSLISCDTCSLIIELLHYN
# Chain of UniProt P00374 (P00374 whole entry, looked up): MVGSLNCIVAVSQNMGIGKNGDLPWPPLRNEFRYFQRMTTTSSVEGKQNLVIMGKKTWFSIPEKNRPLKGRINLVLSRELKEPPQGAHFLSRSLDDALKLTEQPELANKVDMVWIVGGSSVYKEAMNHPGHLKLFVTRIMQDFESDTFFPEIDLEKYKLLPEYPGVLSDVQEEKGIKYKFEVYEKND
# Chain of UniProt P39880 (P39880 whole entry, looked up): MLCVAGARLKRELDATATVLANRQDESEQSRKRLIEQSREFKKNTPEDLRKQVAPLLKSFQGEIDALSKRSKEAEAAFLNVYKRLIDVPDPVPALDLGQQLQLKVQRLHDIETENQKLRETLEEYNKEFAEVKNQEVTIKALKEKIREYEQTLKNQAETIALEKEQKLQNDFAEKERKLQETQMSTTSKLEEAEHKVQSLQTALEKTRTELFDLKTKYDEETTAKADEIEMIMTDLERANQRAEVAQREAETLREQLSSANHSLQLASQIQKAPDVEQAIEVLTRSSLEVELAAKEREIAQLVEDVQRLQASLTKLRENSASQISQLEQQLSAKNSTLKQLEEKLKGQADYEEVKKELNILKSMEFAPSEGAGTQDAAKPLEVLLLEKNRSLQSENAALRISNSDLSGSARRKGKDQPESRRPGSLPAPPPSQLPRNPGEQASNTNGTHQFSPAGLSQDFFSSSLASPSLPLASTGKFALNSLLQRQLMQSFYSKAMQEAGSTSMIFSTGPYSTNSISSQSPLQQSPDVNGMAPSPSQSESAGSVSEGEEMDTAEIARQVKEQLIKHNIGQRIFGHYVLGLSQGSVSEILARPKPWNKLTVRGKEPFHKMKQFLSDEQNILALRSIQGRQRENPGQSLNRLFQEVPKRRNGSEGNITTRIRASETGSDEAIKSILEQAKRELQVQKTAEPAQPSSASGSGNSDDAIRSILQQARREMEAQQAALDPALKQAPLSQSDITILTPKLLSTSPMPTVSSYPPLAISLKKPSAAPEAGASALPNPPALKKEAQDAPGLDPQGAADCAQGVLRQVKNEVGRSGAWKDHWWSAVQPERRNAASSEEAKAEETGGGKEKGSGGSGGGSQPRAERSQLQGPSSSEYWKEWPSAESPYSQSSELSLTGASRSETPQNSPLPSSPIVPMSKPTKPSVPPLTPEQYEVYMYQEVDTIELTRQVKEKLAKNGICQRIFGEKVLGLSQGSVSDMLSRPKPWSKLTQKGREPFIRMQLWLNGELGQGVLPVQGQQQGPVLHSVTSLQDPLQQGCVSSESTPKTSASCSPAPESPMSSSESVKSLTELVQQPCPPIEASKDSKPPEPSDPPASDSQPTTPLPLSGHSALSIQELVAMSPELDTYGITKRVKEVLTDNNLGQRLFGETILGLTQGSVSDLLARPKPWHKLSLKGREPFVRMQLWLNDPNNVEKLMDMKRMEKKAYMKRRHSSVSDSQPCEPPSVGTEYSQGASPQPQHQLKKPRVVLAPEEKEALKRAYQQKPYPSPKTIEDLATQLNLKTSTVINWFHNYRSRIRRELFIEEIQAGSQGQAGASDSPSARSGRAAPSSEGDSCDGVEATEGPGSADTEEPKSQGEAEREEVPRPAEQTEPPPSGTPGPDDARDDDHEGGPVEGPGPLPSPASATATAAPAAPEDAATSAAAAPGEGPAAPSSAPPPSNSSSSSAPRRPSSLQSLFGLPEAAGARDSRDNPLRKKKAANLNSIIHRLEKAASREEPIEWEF
# Chain of UniProt Q92796 (Q92796 whole entry, looked up): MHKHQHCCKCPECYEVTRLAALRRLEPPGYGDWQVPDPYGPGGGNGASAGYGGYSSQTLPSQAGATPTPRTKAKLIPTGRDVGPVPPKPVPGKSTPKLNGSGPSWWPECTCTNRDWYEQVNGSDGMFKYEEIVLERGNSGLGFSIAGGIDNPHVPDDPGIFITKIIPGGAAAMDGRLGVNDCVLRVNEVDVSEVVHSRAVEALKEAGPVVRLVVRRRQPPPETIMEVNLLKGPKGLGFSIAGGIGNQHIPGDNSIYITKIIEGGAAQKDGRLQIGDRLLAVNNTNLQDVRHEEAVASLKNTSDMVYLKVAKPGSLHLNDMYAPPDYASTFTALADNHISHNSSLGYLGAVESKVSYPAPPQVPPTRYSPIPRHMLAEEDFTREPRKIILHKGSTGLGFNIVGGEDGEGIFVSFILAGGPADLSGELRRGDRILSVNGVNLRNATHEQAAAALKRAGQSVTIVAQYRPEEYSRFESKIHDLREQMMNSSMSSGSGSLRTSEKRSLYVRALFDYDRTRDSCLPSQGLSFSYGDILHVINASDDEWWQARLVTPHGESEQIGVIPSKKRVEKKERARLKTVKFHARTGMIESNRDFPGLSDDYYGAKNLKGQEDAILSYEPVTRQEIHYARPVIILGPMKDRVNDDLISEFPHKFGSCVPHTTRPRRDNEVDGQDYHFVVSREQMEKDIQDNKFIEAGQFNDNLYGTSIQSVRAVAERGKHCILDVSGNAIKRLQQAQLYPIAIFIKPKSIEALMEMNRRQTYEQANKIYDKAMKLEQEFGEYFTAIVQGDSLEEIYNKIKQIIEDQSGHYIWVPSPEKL
# Chain of UniProt Q9H467 (Q9H467 whole entry, looked up): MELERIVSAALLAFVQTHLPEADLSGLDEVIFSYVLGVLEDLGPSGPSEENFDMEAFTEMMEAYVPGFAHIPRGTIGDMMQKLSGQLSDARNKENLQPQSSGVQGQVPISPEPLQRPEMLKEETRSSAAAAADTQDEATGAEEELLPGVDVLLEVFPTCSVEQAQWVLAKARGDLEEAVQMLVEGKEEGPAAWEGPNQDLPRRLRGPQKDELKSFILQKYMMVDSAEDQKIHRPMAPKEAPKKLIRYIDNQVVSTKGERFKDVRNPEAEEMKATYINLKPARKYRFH
# Chain of UniProt O94760 (O94760 whole entry, looked up): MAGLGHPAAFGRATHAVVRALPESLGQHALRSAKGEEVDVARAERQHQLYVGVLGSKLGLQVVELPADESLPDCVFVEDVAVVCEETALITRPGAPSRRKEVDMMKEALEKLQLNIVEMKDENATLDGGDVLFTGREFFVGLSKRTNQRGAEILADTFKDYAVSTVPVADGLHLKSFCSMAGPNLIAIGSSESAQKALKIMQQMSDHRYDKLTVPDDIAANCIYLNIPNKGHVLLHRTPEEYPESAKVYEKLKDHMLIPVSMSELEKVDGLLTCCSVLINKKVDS
# Chain of UniProt Q9H9E3 (Q9H9E3 whole entry, looked up): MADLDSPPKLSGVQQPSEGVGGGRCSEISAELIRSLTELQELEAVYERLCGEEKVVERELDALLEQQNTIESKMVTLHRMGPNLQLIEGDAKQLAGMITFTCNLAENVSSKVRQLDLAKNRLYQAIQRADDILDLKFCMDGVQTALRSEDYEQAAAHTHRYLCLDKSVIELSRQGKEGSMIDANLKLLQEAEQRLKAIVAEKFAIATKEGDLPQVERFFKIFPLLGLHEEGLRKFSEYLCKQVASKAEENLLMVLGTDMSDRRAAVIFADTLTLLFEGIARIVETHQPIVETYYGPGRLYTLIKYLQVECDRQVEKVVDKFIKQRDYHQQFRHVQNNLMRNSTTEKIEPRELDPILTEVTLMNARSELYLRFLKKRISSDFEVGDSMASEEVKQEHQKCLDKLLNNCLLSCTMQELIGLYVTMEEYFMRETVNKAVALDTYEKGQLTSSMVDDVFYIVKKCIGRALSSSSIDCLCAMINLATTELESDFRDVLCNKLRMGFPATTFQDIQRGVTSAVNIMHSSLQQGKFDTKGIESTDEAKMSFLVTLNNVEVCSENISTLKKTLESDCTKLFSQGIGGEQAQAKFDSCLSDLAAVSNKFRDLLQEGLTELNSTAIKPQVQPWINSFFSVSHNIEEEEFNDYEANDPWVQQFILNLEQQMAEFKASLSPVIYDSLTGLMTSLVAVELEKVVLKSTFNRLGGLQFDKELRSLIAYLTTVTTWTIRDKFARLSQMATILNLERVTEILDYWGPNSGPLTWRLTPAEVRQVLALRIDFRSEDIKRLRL
# Chain of UniProt Q9UP83 (Q9UP83 whole entry, looked up): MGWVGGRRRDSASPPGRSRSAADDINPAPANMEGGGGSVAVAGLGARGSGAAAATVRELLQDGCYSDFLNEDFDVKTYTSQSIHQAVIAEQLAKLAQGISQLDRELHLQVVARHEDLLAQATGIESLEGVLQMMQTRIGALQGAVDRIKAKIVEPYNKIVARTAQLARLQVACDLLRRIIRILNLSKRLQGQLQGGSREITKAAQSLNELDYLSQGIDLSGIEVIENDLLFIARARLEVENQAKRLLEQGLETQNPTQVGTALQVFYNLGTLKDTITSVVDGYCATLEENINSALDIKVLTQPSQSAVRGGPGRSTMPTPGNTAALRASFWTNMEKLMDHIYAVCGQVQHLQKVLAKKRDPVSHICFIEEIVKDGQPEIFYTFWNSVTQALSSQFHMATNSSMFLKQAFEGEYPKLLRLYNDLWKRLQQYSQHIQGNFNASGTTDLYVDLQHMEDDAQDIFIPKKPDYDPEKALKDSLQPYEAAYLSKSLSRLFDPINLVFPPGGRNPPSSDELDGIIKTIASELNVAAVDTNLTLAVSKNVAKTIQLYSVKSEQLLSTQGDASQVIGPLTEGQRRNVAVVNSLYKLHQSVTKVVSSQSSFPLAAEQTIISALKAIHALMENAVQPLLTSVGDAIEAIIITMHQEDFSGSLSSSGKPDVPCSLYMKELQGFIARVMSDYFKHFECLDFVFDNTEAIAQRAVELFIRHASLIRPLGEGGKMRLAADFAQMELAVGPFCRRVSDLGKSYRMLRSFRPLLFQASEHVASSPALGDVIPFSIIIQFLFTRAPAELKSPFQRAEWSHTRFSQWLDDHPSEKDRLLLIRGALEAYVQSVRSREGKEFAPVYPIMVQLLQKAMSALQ
# Chain of UniProt Q9P003 (Q9P003 whole entry, looked up): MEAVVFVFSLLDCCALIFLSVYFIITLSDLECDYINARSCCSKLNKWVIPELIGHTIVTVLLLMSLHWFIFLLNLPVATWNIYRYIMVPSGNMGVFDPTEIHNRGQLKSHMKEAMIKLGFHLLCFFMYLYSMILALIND
row,Target,log2 fold change
1,DHFR (UniProt P00374),-0.001
2,COG4 (UniProt Q9H9E3),0.025
3,COASY isoform 2 (UniProt Q13057),-0.003
4,DDX4 (UniProt Q9NQI0),-0.05
5,COG5 isoform 2 (UniProt Q9UP83),0.04
6,COX7B (UniProt P24311),0.112
7,DLG3 isoform 2 (UniProt Q92796),-0.026
8,CUX1 isoform 2 (UniProt Q13948),0.033
9,DCTN1 isoform 4 (UniProt Q14203),0.212
10,DDAH1 (UniProt O94760),0.037
11,CSNK1G3 (UniProt Q9Y6M4),0.014
12,CUX1 isoform 3 (UniProt P39880),0.055
13,CNNM2 (UniProt Q9H8M5),0.007
14,CNTN4 (UniProt Q8IWV2),0.021
15,DNAJC24 (UniProt Q6P3W2),-0.017
16,DNAH10 (UniProt Q8IVF4),-0.086

row,Target,log2 fold change
1,COQ8A (UniProt Q8NI60),0.384
2,CNOT4 isoform 9 (UniProt O95628),-0.087
3,CKS1B (UniProt P61024),0.032
4,DDB2 (UniProt Q92466),0.041
5,DIAPH1 (UniProt O60610),-0.003
6,COQ9 (UniProt O75208),-0.035
7,DPY19L3 (UniProt Q6ZPD9),-0.105
8,DENND1B (UniProt Q6P3S1),-0.105
9,DOCK10 (UniProt Q96BY6),0.208
10,DEF6 (UniProt Q9H4E7),0.027
11,CNIH4 (UniProt Q9P003),0.048
12,CLCN3 (UniProt P51790),-0.042
13,DIAPH1 (UniProt H9KV28),0.036
14,CUEDC2 (UniProt Q9H467),0.03
15,DNAH5 (UniProt Q8TE73),-0.032

# Compound: CNC(=O)c1ccc(Nc2ncc(C(F)(F)F)c(NCc3nccnc3N(C)S(C)(=O)=O)n2)cc1 [defactinib]
# Test: as above
# In short: as §1
row,Target,log2 fold change
1,DHFR (UniProt P00374),0.039
2,COG4 (UniProt Q9H9E3),0.029
3,COASY isoform 2 (UniProt Q13057),0.064
4,DDX4 (UniProt Q9NQI0),-0.058
5,COG5 isoform 2 (UniProt Q9UP83),-0.005
6,COX7B (UniProt P24311),0.042
7,CSNK1A1 (UniProt P48729),0.077
8,DLG3 isoform 2 (UniProt Q92796),0.053
9,CUX1 isoform 2 (UniProt Q13948),0.085
10,DCTN1 isoform 4 (UniProt Q14203),-0.046
11,DDAH1 (UniProt O94760),0.014
12,CSNK1G3 (UniProt Q9Y6M4),0.069
13,CUX1 isoform 3 (UniProt P39880),-0.006
14,CINP isoform 3 (UniProt Q9BW66),-0.056
15,CNNM2 (UniProt Q9H8M5),0.065
16,CNTN4 (UniProt Q8IWV2),-0.104
17,DNAJC24 (UniProt Q6P3W2),0.009
18,DNAH10 (UniProt Q8IVF4),-0.074

row,Target,log2 fold change
1,COQ8A (UniProt Q8NI60),0
2,CNOT4 isoform 9 (UniProt O95628),-0.085
3,CKS1B (UniProt P61024),0.075
4,DDB2 (UniProt Q92466),0.262 (active)
5,DIAPH1 (UniProt O60610),-0.018
6,COQ9 (UniProt O75208),0.023
7,DPY19L3 (UniProt Q6ZPD9),-0.039
8,CSNK1D (UniProt P48730),0.103
9,DENND1B (UniProt Q6P3S1),0.099
10,DOCK10 (UniProt Q96BY6),0.133
11,DEF6 (UniProt Q9H4E7),-0.07
12,CNIH4 (UniProt Q9P003),0.442
13,CLCN3 (UniProt P51790),-0.024
14,DIAPH1 (UniProt H9KV28),0.012
15,CUEDC2 (UniProt Q9H467),0.055
16,DNAH5 (UniProt Q8TE73),-0.014
17,CLASP2 (UniProt O75122),0.002

# Compound: CNc1nc(-c2ccc3c(N)n[nH]c3c2)cc(N2C[C@@H](C(=O)NC3CCCCC3)CC[C@H]2C)n1
# Test: as above
# In short: as §1
row,Target,log2 fold change
1,DHFR (UniProt P00374),-0.023
2,COG4 (UniProt Q9H9E3),-0.003
3,COASY isoform 2 (UniProt Q13057),-0.023
4,DDX4 (UniProt Q9NQI0),-0.116
5,COG5 isoform 2 (UniProt Q9UP83),-0.015
6,COX7B (UniProt P24311),-0.014
7,CSNK1A1 (UniProt P48729),0.019
8,DLG3 isoform 2 (UniProt Q92796),-0.01
9,CUX1 isoform 2 (UniProt Q13948),-0.028
10,DCTN1 isoform 4 (UniProt Q14203),0.105
11,DDAH1 (UniProt O94760),-0.002
12,CSNK1G3 (UniProt Q9Y6M4),0.03
13,CUX1 isoform 3 (UniProt P39880),0.005
14,CINP isoform 3 (UniProt Q9BW66),0.028
15,CNNM2 (UniProt Q9H8M5),-0.01
16,DNAJC24 (UniProt Q6P3W2),-0.088

row,Target,log2 fold change
1,DNAH10 (UniProt Q8IVF4),0.246
2,COQ8A (UniProt Q8NI60),0.079
3,CNOT4 isoform 9 (UniProt O95628),-0.047
4,CKS1B (UniProt P61024),-0.055
5,DDB2 (UniProt Q92466),0.069
6,DIAPH1 (UniProt O60610),-0.013
7,COQ9 (UniProt O75208),0.136
8,CSNK1D (UniProt P48730),-0.091
9,DENND1B (UniProt Q6P3S1),0.023
10,DOCK10 (UniProt Q96BY6),0.046
11,DEF6 (UniProt Q9H4E7),0.039
12,CNIH4 (UniProt Q9P003),0.049
13,CLCN3 (UniProt P51790),-0.194
14,CUEDC2 (UniProt Q9H467),0.078
15,DNAH5 (UniProt Q8TE73),-0.051

# From the supplement of paper PMC10849652
